Test results: ChEMBL document CHEMBL3988442, “University of Dundee, Small-Polar-MMV Screening Library” (2021)
Hit rate of the full screen: of about 48,000 compounds, about 13,000 (27%) showed an effect of 50% or more. Some of the results follow.

Test system: Wolbachia pipientis
Experiment: Anti-Wolbachia Cell-Based Screen
Format: functional
Design: scale not given: in the data most compounds retested in dose-response had high values
Settings: 5 µM

SMILES	Percent Effect [%]
O=C(O)C(F)(F)F.O=C(O)C(F)(F)F.O=C1CC2(CCN(Cc3cccnc3)C2)CN1c1cccc(F)c1 (stereo unspecified)	15.74
Cc1ccc(OCC(=O)N2CCN[C@H]3CS(=O)(=O)C[C@H]32)cn1	-8.198
Cc1cccc(CN2C[C@@H]3COC[C@]3(COCC(=O)N(C)C)C2)n1.O=C(O)C(F)(F)F.O=C(O)C(F)(F)F	109.1
O=C(O)C(F)(F)F.c1ccc(NC[C@@H]2CCC[C@@H]3CN(Cc4cc[nH]n4)C[C@@H]32)nc1	-6.028
CN1C(=O)CCC12CCCN(Cc1nccs1)C2.O=C(O)C(F)(F)F (stereo unspecified)	0.9809
CN(C)Cc1cncc2c1CCN(Cc1cnn(C)c1)C2.Cl.Cl.Cl	-9.802
N#Cc1ccc(NC2CCN(c3ncccn3)CC2)cc1C(F)(F)F	-29.96
c1c[nH]c2nc(C3CCNCC3)nc-2c1	118.5
COc1ccc(CN2C[C@H]3CCC[C@@H](CN(C)C)[C@H]3C2)cn1.O=C(O)C(F)(F)F.O=C(O)C(F)(F)F	10.6
Cc1ccccc1-n1nc(C)c(CN(C)C(C)Cc2ccccn2)c1C.O=C(O)CC(O)(CC(=O)O)C(=O)O (stereo unspecified)	108.5
Cc1nc(CC(=O)N2CCN(Cc3ccc(C#N)cc3)CC2)cs1	-1.564
Cc1cccc(CN2CC[C@@H]3[C@@H]2CCN3C(=O)c2cnoc2C)n1	-2.884
CC(C)c1cc(C(=O)N2CCN(C)[C@@H]3CS(=O)(=O)C[C@@H]32)no1	-18.46
CC[C@@H]1N(Cc2cccnc2)CCC[C@]12CCC(=O)N2C.O=C(O)C(F)(F)F.O=C(O)C(F)(F)F	114.6
O=C(Cc1ccc(CO)cc1)N1CCN(CC2CC2)[C@@H]2CS(=O)(=O)C[C@@H]21	-14.38
O=C(c1cn(Cc2ccccc2)c2ncccc12)N1CCCCC1	137.3
CNC(=O)[C@H]1C[C@@H]2CN(C(=O)c3ccc(C)nc3)C[C@@H]2N1C	-27.99
Cn1nc(CN2CCCCC(N)C2)c2c(Cl)cccc21 (stereo unspecified)	-4.304
O=C1CSC(c2ccc(O)c(Cl)c2)c2c(n(C3CCOCC3)[nH]c2=O)N1 (stereo unspecified)	12.23
CN1CCN(c2ccc(CO)cc2F)CC1	13.78
O=C(C[C@@H]1COC[C@H]2CN(CC3CC3)C[C@@H]12)NCc1cccnc1.O=C(O)C(F)(F)F.O=C(O)C(F)(F)F	86.58
Cc1nnc([C@@H]2CC[C@@H]3[C@@H](CCN3Cc3ccccn3)O2)o1.O=C(O)C(F)(F)F.O=C(O)C(F)(F)F	-6.583
c1ccc(CO[C@@H]2CN(Cc3ccoc3)[C@@H]3COC[C@@H]32)nc1	117.8
CS(=O)(=O)NC1CC2(CCN(CCF)CC2)Oc2ccccc21.O=C(O)C(F)(F)F (stereo unspecified)	90.28

SMILES	Percent Effect [%]
O=C(C1CCCC1)N1C[C@@H]2CCNC[C@@H]21	-32.69
Cc1noc([C@H]2C[C@H]3OCC[C@H]3N(Cc3ccncc3)C2)n1	9.305
Cl.Cl.c1cc(CN2CCO[C@@H]3CNC[C@@H]32)cs1	-7.592
O=C1NC[C@H]2CN(Cc3nccs3)CCN12	4.843
CNC(=O)[C@H]1C[C@@H]2CN(C(=O)c3ccc(C)nc3)C[C@@H]2N1C(C)C.O=C(O)C(F)(F)F.O=C(O)C(F)(F)F	4.326
CC(C)n1[nH]c(=O)c2c1NC(=O)CSC2c1ccc(OCC(N)=O)cc1 (stereo unspecified)	116.2
Cc1ncc2c(c1CNC(=O)C1(C)CCCCO1)CCNC2 (stereo unspecified)	13.24
CCn1ccnc1CN1CCCN(C(=O)Cc2ccc(C)nc2)CC1	-2.19
CC(C)NC(=O)[C@H]1C[C@@H]2[C@@H](C1)OCCN2Cc1ccncc1	-4.174
CS(=O)(=O)c1ccc(CC(=O)N2CCN3CCNC(=O)C3C2)cc1 (stereo unspecified)	-12.31
CN1C(=O)CC2(CCNCC2)c2ccccc21	-12.38
Cc1cccc(CC(=O)N2CCCC(N(C)CCCN(C)C)C2)c1 (stereo unspecified)	81.85
CN(Cc1cc(C2CC2)on1)C(=O)CN1CC(c2ccccc2)CC1=O (stereo unspecified)	-9.848
Cc1cccc(CN2CC3C[C@]3(NC(=O)c3ccco3)C2)n1 (stereo partly specified)	-15.21
Cc1ccc(C(=O)N2C[C@H]3CN(Cc4csc(C)n4)C[C@H]3C2)cn1	93.97
Cc1n[nH]c2c1C(c1ccc3c(c1)OCO3)SCC(=O)N2 (stereo unspecified)	118.8
COc1c(Br)cc(Br)cc1CNC(C)Cn1cccn1 (stereo unspecified)	3.191
COc1c(CNCCc2c[nH]c3cc(F)ccc23)c(C(C)C)nn1C	79.98
CC(C)N(C)Cc1cncc2c1CCN(CC(=O)N(C)C)C2.Cl.Cl.Cl	105.8
O=C(O)C(F)(F)F.O=C(O)C(F)(F)F.c1cnc(NC[C@H]2OC[C@@H]3CCN(Cc4ccsc4)C[C@@H]32)nc1	103.6
CCOC(=O)[C@@H]1[C@@H](c2ccccc2)CN2CCNC[C@H]12	118.8
O=C(C1CCCC1)N1CCO[C@@H]2CNC[C@@H]21	-1.725
CC(C)(C)n1cc(C2=CCN(CCN3CCCCCC3)CC2)cn1	-14.66
CN(C)C(=O)CN1CC[C@H]2[C@H]1CCN2c1ncccn1.O=C(O)C(F)(F)F.O=C(O)C(F)(F)F	-4.997

SMILES	Percent Effect [%]
COCCN1CC[C@]2(CN(Cc3cccnc3)C[C@H]2C)C1=O.O=C(O)C(F)(F)F.O=C(O)C(F)(F)F	106.1
COc1cccc2c(=O)n(C3CCNCC3)cnc12	0.1861
CC(C)(C)CN1CCCC2(CCN(C(=O)c3ccc(O)nc3)C2)C1 (stereo unspecified)	-6.955
O=C(O)C(F)(F)F.O=C(O)C(F)(F)F.c1ccc(OCC2C[C@@H]3[C@@H](C2)OCCN3CC2CCOCC2)nc1 (stereo partly specified)	96.17
O=C(Cc1ccccc1)N1CCN(Cc2noc(C3CC3)n2)CC1	0.1776
COc1cccc(CC(C)NC(=O)NC(C)C)c1 (stereo unspecified)	-4.746
CCN1C[C@H]2[C@@H](C1)N(c1ncc(F)cn1)CC[C@H]2OC.O=C(O)C(F)(F)F.O=C(O)C(F)(F)F	2.548
O=C(O)C(F)(F)F.O=C(O)C(F)(F)F.c1ccc(CO[C@@H]2CN(Cc3nccs3)[C@@H]3COC[C@@H]32)nc1	102.5
Cc1ncc(CC(=O)N2C[C@@H]3CC[C@H](C2)N(CC2CCC2)C3)c(=O)[nH]1	1.908
Cc1ccnc(CC(C)N(C)Cc2ccc3c(c2)OCCO3)c1 (stereo unspecified)	2.178
CC(C)(C)n1cc(C(=O)NCCN2CCOCC2)c2cccnc21	135
Cc1noc(C)c1CN1C[C@H](OCC(=O)N(C)C)[C@H]2COC[C@H]21.O=C(O)C(F)(F)F	-5.936
O=C(Cc1cccs1)N1C[C@@H]2OCCN(CC3CCCC3)[C@@H]2C1.O=C(O)C(F)(F)F	-11.83
CCc1ncc(CN2C[C@H]3CC[C@@H]2CN(C(=O)C2CCC2)C3)cn1	-5.818
CNCCc1nc2cc(F)ccc2[nH]1.Cl.Cl	-2.58
Cc1ccc(CN2CC[C@@H]3[C@H]2CCC(=O)N3Cc2ccncc2)s1.O=C(O)C(F)(F)F.O=C(O)C(F)(F)F	13.87
O=C(c1cn(Cc2ccccc2)c2ncccc12)N1CCOCC1	115.6
CN1CCN2C(=O)N(C3CCOCC3)C[C@H]2C1	-7.245
COCCN1CCO[C@H]2CN(C(=O)c3ccncc3F)C[C@H]21.O=C(O)C(F)(F)F	-13.21
COCCNC(=O)c1cn(C(C)(C)C)c2ncccc12	1.004
CC(C)(C)n1cc(C2=CCN(CCNC(N)=O)CC2)cn1	-16.31
CCN1CCNC(=O)C12CCN(C(=O)Cc1ccccn1)CC2	118.9
Cl.Cl.Cn1ccc(CN2CCOCC23CCNCC3)n1	-7.915
O=C(O)C(F)(F)F.O=C(O)C(F)(F)F.O=C([C@H]1CN(Cc2cccnc2)C[C@H]2OCC[C@@H]12)N1CCCO1	-1.635

SMILES	Percent Effect [%]
Cc1csc(CN2C[C@@H]3CN(C)CCO[C@@H]3C2)n1	8.009
O=C(c1cnc(-c2ccccc2)s1)N1CCC2(CC1)OCCO2	-4.517
O=C(O)C(F)(F)F.c1ccc(N2CCCC3(CCN(Cc4ccsc4)C3)C2)nc1 (stereo unspecified)	92.47
Cc1noc(C)c1CN1CC[C@@H]2O[C@@H](COCC3CC3)CC[C@@H]21.O=C(O)C(F)(F)F	-0.7071
CCCn1cc(C(=O)NCC(=O)NC2CC2)c(C)n1	8.869
Cc1cc(N(C)C)nc(N2CCCC2c2cccnc2)n1 (stereo unspecified)	6.252
CS(=O)(=O)N1CCOCC2(CN(Cc3ccccn3)CCO2)C1.O=C(O)C(F)(F)F.O=C(O)C(F)(F)F (stereo unspecified)	-5.644
CCCS(=O)(=O)N1CCOC2(CCCN(Cc3ccccn3)C2)C1.O=C(O)C(F)(F)F (stereo unspecified)	106.1
O=C(N1CCCO1)[C@]12COC[C@H]1CN(Cc1cccnc1)C2.O=C(O)C(F)(F)F.O=C(O)C(F)(F)F	2.039
NC(=O)c1cnn2c1NCC(CNCC1(c3ccccc3)CCC1)C2 (stereo unspecified)	92.2
O=C(O)C(F)(F)F.O=C(O)C(F)(F)F.c1cnc(N2CCN3C[C@H](Oc4cncnc4)C[C@H]3C2)nc1	105.8
O=C(c1c[nH]c(=O)c(Cl)c1)N1C[C@@H]2CC[C@H](C1)N(CC1CCC1)C2	97.45
COc1ccc(C(=O)N2CCOC3(CNCCOC3)C2)c(OC)n1 (stereo unspecified)	-6.762
CN(C[C@@H]1CCC[C@@H]2CN(Cc3cccnc3)C[C@@H]21)C1CC1.O=C(O)C(F)(F)F.O=C(O)C(F)(F)F	2.908
O=C(Nc1cccnc1)[C@H]1CN(Cc2cccs2)C[C@H]2OCC[C@@H]12	-5.403
Cc1cccc(CN2CC3C[C@]3(NC(=O)c3cccc(F)c3)C2)n1.O=C(O)C(F)(F)F (stereo partly specified)	-4.676
CCN1CCN(Cc2csc(C(C)C)n2)CC1	-0.2652
CNC(=O)[C@H]1C[C@@H]2CN(Cc3cccnc3OC)C[C@@H]2N1C(C)=O.O=C(O)C(F)(F)F.O=C(O)C(F)(F)F	92.23
Cc1cc(CN(C)C(=O)CN2CCCC2=O)no1	135.7
Cc1ncsc1CN1C[C@@H](OCc2ccncc2)[C@H]2OCCC[C@H]21.O=C(O)C(F)(F)F.O=C(O)C(F)(F)F	-3.825
CN(c1ncccc1C#N)C1CCN(CCc2ccncc2)CC1	-9.489
CCN1CCN(C)C2(CCN(Cc3cccc(C)n3)CC2)C1=O.O=C(O)C(F)(F)F.O=C(O)C(F)(F)F	-10.53
CS(=O)(=O)NCc1cncc2c1CCN(CC1CCOC1)C2.Cl.Cl (stereo unspecified)	-2.425
N#Cc1ccc(N2CCC(OC3CCOCC3)CC2)cc1Cl	-7.664
